# Source: PubChem BioAssay (NCATS)
# Inconclusive results are not listed. Where a call stands in place of a potency, no number is given. Activity calls are given as the source filed them. Unless noted, calls come from the whole dose curve; as a rule, active = well fitted curve in the direction sought with a large enough effect; inconclusive = small, poorly fitted or top-dose-only effect, or another doubt; inactive = no such curve, though single readings can be large; an effect the other way counts as inactive or inconclusive.
# Tests used:
# [1] = HPAF-II Cancer Cell Toxicity qHTS against the NCATS CANVASS Library (AID 1347346); note: nearly all actives have a fitted effect of over 55% in size; note: potency is the fitted concentration of half-maximal effect
# Summary of the method: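 First, HPAF-II cells are plated (1000 cells/well) and held 4 h at 37 degrees C. Next, compounds are pin-transferred as an 11-point series. After 72 h, CellTiter-Glo is added and luminescence measured.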
# [2] = UWB1.289 Cancer Cell Toxicity qHTS against the NCATS CANVASS Library (AID 1347347); note: nearly all actives have a fitted effect of over 60% in size; note: potency is the fitted concentration of half-maximal effect
# Summary of the method: (§1)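 Viability read-out: CellTiter-Glo luminescence after 72 h compound exposure at 37 °C/5% CO2. Cells plated at 1000/well, 4 h pre-incubation; 11-point titration. Bortezomib served as control.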
# [3] = Panc-1005 Cancer Cell Toxicity qHTS against the NCATS CANVASS Library (AID 1347349); note: nearly all actives have a fitted effect of over 60% in size; note: potency is the fitted concentration of half-maximal effect
# Summary of the method: as §1
# [4] = COV-362 Cancer Cell Toxicity qHTS against the NCATS CANVASS Library (AID 1347352); note: potency is the fitted concentration of half-maximal effect
# Summary of the method: (§2)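 First, 1000 cells go into each well and rest for 4 hours. Next, an 11-point dilution range is pinned in. Plates then incubate 72 hours before CellTiter-Glo addition and luminescence reading.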
# [5] = HEK-293 Cancer Cell Toxicity qHTS against the NCATS CANVASS Library (AID 1347355); note: nearly all actives have a fitted effect of over 65% in size
# Summary of the method: as §2
# [6] = KB-3-1 Cancer Cell Toxicity qHTS against the NCATS CANVASS Library (AID 1347366); note: nearly all actives have a fitted effect of over 75% in size; note: potency is the fitted concentration of half-maximal effect
# Summary of the method: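 KB-3-1 cells (500 cells/well) in DMEM + 10% FBS were treated with compounds for 72 hr at 37C, 5% CO2. Viability was read as CellTiter-Glo luminescence after 10 minutes at room temperature.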
# [7] = DH5-alpha competent E. coli microbial cell viability qHTS against the NCATS CANVASS Library (AID 1347377); conditions: outcome: dose series up to 46.1 µM unless noted
# Summary of the method: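 Bacteria were dispensed at 0.2 OD, then compounds were pin-transferred. Plates were incubated overnight at 37C, after which BacTiter-Glo was added and luminescence measured 20 min later.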
# [8] = qHTS for Inflammasome Signaling Inhibitors: IL-1-beta AlphaLISA screen against the NCATS CANVASS Library (AID 1347379);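 note: human THP-1 cells primed with LPS then triggered with ATP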;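 for activity change, negative = inhibition: secreted IL-1B measured as AlphaLISA emission at 615 nm; lower signal means less IL-1B release which is the wanted effect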;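 for potency: secreted IL-1B measured as AlphaLISA emission at 615 nm; potency is the fitted concentration of half-maximal effect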
# Summary of the method: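 Secreted IL-1B from human THP-1 cells quantified by AlphaLISA 16 hr after compound addition (final up to 57.5 uM). A 1 hr compound pretreatment preceded inflammasome activation with 250 ng/mL LPS plus 1.25 mM ATP (final).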
# [9] = qHTS for inhibitors of ER calcium dysfunction: SERCaMP assay screened against the NCATS CANVASS Library (AID 1347393); note: nearly all actives have a fitted effect of over 40% in size; note: potency is the fitted concentration of half-maximal effect;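 for activity change, negative = inhibition: lower secreted reporter signal means inhibitor of ER calcium depletion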
# Summary of the method: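 Thapsigargin-induced ER calcium depletion drives GLuc-SERCaMP secretion from SH-SY5Y cells; compounds given 16 h beforehand were scored by lowered coelenterazine luminescence after 4 h challenge.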
# [10] = system: Zika virus NS2B-NS3 protease (linked construct); assay: 384 well plate NINDS Rhodamine confirmatory qHTS for Zika virus inhibitors (AID 1347164);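 note: fluorescence from protease cleavage of Ac-LKRR-rhodamine 110 substrate; nearly all actives have a fitted effect of over 65% in size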; note: potency is the fitted concentration of half-maximal effect; for activity change, negative = inhibition: top concentration of the series differs between compounds
# Summary of the method: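 Linked protease at a final 5 nM, 30 nM or 60 nM was preincubated ~15 min with compounds, then given 10 microM Ac-LKRR-Rhodamine 110. Fluorescence (ex 485/em 538 nm) after 25 min in the dark at room temperature.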
# [11] = qHTS to identify inhibitors of the type 1 interferon - major histocompatibility complex class I in skeletal muscle: primary screen against the NCATS Mechanism Interrogation Plate v5.0 (MIPE) Libary (AID 1347411); note: nearly all actives have a fitted effect of over 65% in size
# Summary of the method: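 Seed engineered human myoblasts (HLA-B HiBit) in medium without dexamethasone containing 4 ng/ml IFN-beta; after 1 hr add compound titrations (top 46 uM final). Incubate 24 hrs at 37 C, lyse 10 min with HiBiT reagent, read luminescence.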
# [12] = Primary qHTS for inhibitors of nuclear receptor binding SET domain protein 2 (NSD2) in an isogenic RCH-ACV NSD2 p.E1099K mutant (9B) (AID 1645876); note: potency is the fitted concentration of half-maximal effect; nearly all actives have a fitted effect of over 70% in size
# [13] = target: Glutathione peroxidase 1 (Homo sapiens) (UniProt P07203); assay: Primary qHTS Assay for Inhibitors of Recombinant Selenoprotein Glutathione Peroxidase 1 (GPX1) (AID 1845191); note: nearly all actives have a fitted effect of over 65% in size
# Chain of Glutathione peroxidase 1 (Homo sapiens) (P07203 whole entry, looked up): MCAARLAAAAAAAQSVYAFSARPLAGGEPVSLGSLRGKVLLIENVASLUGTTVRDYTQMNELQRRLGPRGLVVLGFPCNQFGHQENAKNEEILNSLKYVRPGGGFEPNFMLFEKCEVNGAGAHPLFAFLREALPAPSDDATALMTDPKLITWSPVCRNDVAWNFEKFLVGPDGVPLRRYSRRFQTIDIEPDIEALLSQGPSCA
# Summary of the method: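 NADPH consumption tracked by fluorescence at 340/450 nm between t=0 and t=15 min, room temperature. Final mix: 10 nM GPX1, 100 nM glutathione reductase, 1 mM GSH, 0.5 mM NADPH, 0.5 mM cumene hydroperoxide, 0.01% BSA; 30 min compound–enzyme preincubation.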
# [14] = qHTS drug screen for cell cycle checkpoint inhibitors in PARPi-resistant BRCA-mutant ovarian cancer cell lines. (AID 1963452; calls by dose curve); conditions: PEO1/OlaR viability, CellTiter-Glo luminescence, 96 h, stronger effect = lower value
# Summary of the method: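 PEO1, PEO4 and PEO1/OlaR ovarian cancer cells, 600 per well, exposed 96 h at 37C to a dilution series. Viability read by CellTiter-Glo luminescence, normalized to DMSO and empty wells; activity summarized as Z-AUC.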
# [15] = qHTS assay to identify inhibitors of the type 1 interferon - major histocompatibility complex class I in skeletal muscle: Counter screen cell viability and HiBit confirmation (AID 1347412); conditions: iHSKM muscle cells + IFN-b, HiBiT or CellTiter-Glo, 24 h, at 45.9 µM (top of the series); note: nearly all actives have a fitted effect of over 60% in size
# Summary of the method: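 HLA-B*08:01–HiBiT knock-in immortalized human myoblasts (C25cl48) stimulated with 4.0 ng/ml human IFN-beta and dosed with compound in a 12-point 1:3 titration (top final 46 uM). After 24 hrs at 37 C, HiBiT lytic luminescence or CellTiter Glo ATP read out.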
# [16] = Confirmatory screen NINDS Rhodamine qHTS for Zika virus inhibitors (AID 1347161); note: nearly all actives have a fitted effect of over 60% in size; note: potency is the fitted concentration of half-maximal effect;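 for activity change, negative = inhibition: purified Zika NS2B-NS3 protease with linked NS2B cofactor domain and Rhodamine110 peptide substrate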
# Summary of the method: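 In 10 mM Tris-HCl pH 8.0 containing 0.01% Tween 20, linked NS2B-NS3 protease (25 nM final) is exposed to test compounds for 15 min. Cleavage of 1.5 microM Rhodamine110 substrate is tracked by fluorescence over 15 min.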
# [17] = qHTS Assay for Lipid Storage Modulators (AID 1519; calls by dose curve); conditions: Drosophila S3 cells, BODIPY lipid droplet/cell ratio, laser cytometry, cells loaded with oleic acid
# Summary of the method: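 Cells seeded at 5,000 per well were treated with compounds over a concentration series and loaded with oleic acid (400 uM, as added). Lipid droplet fluorescence (488 nm excitation, 500-530 nm channel) was read by laser-scanning cytometry and normalized to 20 uM Triacsin C.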
# [18] = target: Phospholipid hydroperoxide glutathione peroxidase GPX4 (Homo sapiens) (UniProt P36969); assay: Primary qHTS Assay for Inhibitors of Recombinant Selenoprotein Glutathione Peroxidase 4 (GPX4) (AID 1845192); conditions: outcome: dose series up to 50 µM unless noted; note: nearly all actives have a fitted effect of over 65% in size
# Chain of Phospholipid hydroperoxide glutathione peroxidase GPX4 (Homo sapiens) (P36969 whole entry, looked up): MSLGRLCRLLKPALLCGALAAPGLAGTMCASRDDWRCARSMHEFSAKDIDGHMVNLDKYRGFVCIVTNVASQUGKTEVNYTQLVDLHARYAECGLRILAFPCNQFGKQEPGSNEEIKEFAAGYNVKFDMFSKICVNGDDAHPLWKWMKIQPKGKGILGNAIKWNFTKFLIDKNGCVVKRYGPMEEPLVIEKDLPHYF
# Summary of the method: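 NADPH consumption followed by fluorescence at 340/450 nm, t=0 and after 15 min at room temperature. Reaction started with cumene hydroperoxide (0.5 mM final) after 30 min compound–GPX4 preincubation; final 200 nM GPX4, 100 nM GR, 1 mM GSH, 0.5 mM NADPH.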
# [19] = measured here: PEO1 parental Z-AUC
smiles,measurement,setting,value
CC(CCC[C@]1(C)C(=O)C=C[C@@]23C[C@]4(C)O[C@@H](C[C@@H]4[C@H]2O)C31)C(=O)O (some centres not stated),Potency,[1],inactive
same,Potency,[2],inactive
same,Potency,[3],inactive
same,Potency,[4],inactive
same,Potency,[5],inactive
same,Potency,[6],inactive
same,outcome,[7],inactive
same,Potency,[8],inactive
same,Potency,[9],inactive
CC(=O)c1c(C)cc2c(c1O)C(=O)c1c(O)cc(O)cc1C2=O,Potency,[1],inactive
same,Potency,[2],inactive
same,Potency,[3],inactive
same,Potency,[4],inactive
same,Potency,[5],inactive
same,Potency,[6],inactive
same,outcome,[7],inactive
same,Potency,[8],inactive
same,Potency,[9],inactive
CC(C)=CCC/C(C)=C/Cc1cc([C@@H]2CC(=O)c3c(cc(O)c(CC=C(C)C)c3O)O2)ccc1O,outcome,[7],inactive
same,Potency,[9],38.4 µM (active)
C[C@@]1(CCC(=O)Nc2c(O)ccc(C(=O)O)c2O)C(=O)C=C[C@]23C[C@H]4C[C@H](O[C@@]4(C)C2)C31 (some centres not stated),Potency,[1],inactive
same,Potency,[2],inactive
same,Potency,[3],inactive
same,Potency,[4],inactive
same,Potency,[5],inactive
same,Potency,[6],inactive
same,outcome,[7],inactive
same,Potency,[9],inactive
C/C=C/C(=O)C1(O)CC2CC(C(=O)O)CC(C)C2C1C1=C2C(=O)NC(=O)C2=C(CCCCC)C(C)O1 (configuration not stated),Potency,[1],18.8 µM (active)
CCCc1c2c([nH]c(=O)c1C)C(=O)c1[nH]c(=O)c(C)c(CCC)c1C2=O,Potency,[2],7.47 µM (active)
same,Potency,[3],10.6 µM (active)
same,Potency,[5],inactive
same,Potency,[6],inactive
same,outcome,[7],inactive
CC(C)=CCCC(C)(O)[C@H]1CC=C(C)C(O)C1 (some centres not stated),Potency,[1],inactive
same,Potency,[2],inactive
same,Potency,[3],inactive
same,Potency,[4],inactive
same,Potency,[5],inactive
same,Potency,[6],inactive
same,Potency,[8],inactive
CC1c2cccc(O)c2C(O)=C2C(=O)C3(O)C(O)=C(C(N)=O)C(=O)C(N(C)C)C3C(O)C21 (configuration not stated),Potency,[10],inactive
same,Potency,[11],inactive
COc1cc(C(=O)O)ccc1NC(=O)[C@@H]1N[C@@H](CC(C)(C)C)[C@](C#N)(c2ccc(Cl)cc2F)[C@H]1c1cccc(Cl)c1F,Potency,[10],5.62 µM (active)
same,Potency,[12],0.209 µM (active)
same,Potency,[13],inactive
same,Z-AUC,[14],2.81 (inactive)
same,Z-AUC,[14]; [19],1.51
same,Z-AUC,[14]; measured here: PEO4 Z-AUC,1.24
same,"activity change, negative = inhibition",[15]; HiBiT,-14.1% (inactive)
same,"activity change, negative = inhibition",[15]; Viability,-6.71% (inactive)
CCOC(=O)c1ccc(CN(Cc2ccc(Br)cc2)S(=O)(=O)c2cccc(C(F)(F)F)c2)cc1,Potency,[16],inactive
COC(=O)C1=C[C@]23C[C@@H](C)CC[C@@H]2[C@@]2(C)CC[C@@H](C(C)C)[C@@](O)(O3)[C@@H]12,Potency,[1],18.8 µM (active)
same,Potency,[3],inactive
same,Potency,[6],inactive
same,Potency,[9],34.3 µM (active)
C/C=C1/CN2C3CC1C1C=CC(=O)N4c5ccccc5[C@@]3(C[C@@H]2C2=C[C@H]3C5CC6N(CC[C@@]67c6ccccc6N(C2=O)[C@@H]37)C/C5=C/C)[C@H]14 (some centres not stated),Potency,[1],5.95 µM (active)
same,Potency,[2],9.41 µM (active)
same,Potency,[3],7.49 µM (active)
same,outcome,[7],inactive
same,Potency,[8],12.2 µM (active)
C[C@@H]1CC[C@]2(C(=O)O)CC[C@]3(C)C(=C2[C@H]1C)CC[C@@H]1[C@@]2(C)CC[C@H](O)C(C)(C)[C@@H]2CC[C@]13C,Potency,[3],21.1 µM (active)
same,Potency,[6],inactive
same,outcome,[7],inactive
same,Potency,[9],inactive
CC1COC2=C1C(=O)C(=O)c1c2ccc2c1CCCC2(C)C (configuration not stated),"activity change, negative = inhibition",[17]; at 57.5 µM (top of the series),2.92% (inactive)
same,max response,[17]; measured here: cell count channel max response,-7.49%
same,max response,[17]; measured here: lipid channel max response,-5.49%
same,Potency,[10],79.4 µM (active)
CN(C)c1cc(NC(=O)CNC(C)(C)C)c(O)c2c1C[C@H]1C[C@H]3[C@H](N(C)C)C(=O)C(C(N)=O)=C(O)[C@]3(O)C(=O)C1=C2O,Potency,[16],1.97 µM (active)
same,Potency,[11],inactive
same,Potency,[18],inactive
same,Z-AUC,[14],1.31 (inactive)
same,Z-AUC,[14]; [19],1.13
same,Z-AUC,[14]; measured here: PEO4 Z-AUC,1.05
CO/C=C/C(=O)c1cc2cnc3c(N)cc(=NC(=O)C(C)C)c([nH]1)c23,Potency,[4],0.211 µM (active)
same,Potency,[8],0.968 µM (active)
same,Potency,[9],inactive
CC[C@H](O)CCCCC[C@@H]1NC(=O)[C@H]2CCCCN2C(=O)[C@H]([C@H](C)CC)NC(=O)[C@H](Cc2cn(OC)c3ccccc23)NC1=O,Potency,[1],3.75 µM (active)
same,Potency,[3],18.8 µM (active)
same,Potency,[6],inactive
same,outcome,[7],inactive
same,Potency,[9],inactive
O=C1c2c(O)cc(O)cc2OC(c2ccc(O)cc2)C1O (configuration not stated),Potency,[1],inactive
same,Potency,[2],inactive
same,Potency,[3],inactive
same,Potency,[4],inactive
same,Potency,[5],inactive
same,Potency,[8],inactive
COc1c(O)cc2c(c1O)C(=O)c1c(coc1C)C2=O,Potency,[1],inactive
same,Potency,[2],inactive
same,Potency,[3],inactive
same,Potency,[5],inactive
same,outcome,[7],inactive
COC(=O)c1cc2cc3c(c(O)c2c(=O)o1)OC1(CC3)CC2=C(O1)C(=O)c1c(O)c(OC)cc(OC)c1C2=O (configuration not stated),Potency,[1],18.8 µM (active)
same,Potency,[3],21.1 µM (active)
same,outcome,[7],inactive
COc1ccc([C@@H]2CC(=O)c3c(cc(O)c(C/C=C(\C)CCC=C(C)C)c3O)O2)cc1,"activity change, negative = cytotoxicity",[1],-11.2% [at 7.64 µM] (inactive)
same,"activity change, negative = cytotoxicity",[3],-16.1% [at 7.64 µM] (inactive)
same,outcome,[8],inactive [at 11.5 µM]
C/C(=C\[C@H](C)C(=O)C[C@H](O)CC1CC(=O)NC(=O)C1)[C@@H]1OC(=O)CCCC/C=C/C[C@@H](O)[C@@H]1C,Potency,[6],14.8 µM (active)
same,Potency,[9],inactive
